Results filed as inconclusive are left out. Active and inactive are the calls of the source. Unless noted, the call rests on the fitted dose curve; in most records, active means well fitted curve in the direction sought with a large enough effect; inconclusive means small, poorly fitted or top-dose-only effect, or another doubt; inactive means no such curve, though single readings can be large; an effect the other way counts as inactive or inconclusive.
Columns and labels:
[1] = biological target: Lysosomal acid glucosylceramidase (Homo sapiens) (UniProt P04062); assay: Glucocerebrosidase-p2 (AID 348; in the data active means potency below about 10 µM; further: potency means the concentration at half of the fitted maximal effect); details: purified GBA, blue fluorogenic substrate, 40 min
Summary of the method: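 Compounds titrated from 0.6 nM upwards against 0.2 nM enzyme in pH 5.9 citric acid/KH2PO4, taurocholate, tween-20; blue fluorogenic substrate 80 uM, 40 min room temperature, stopped and read Ex 365/Em 440 for AC50.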

[2] = biological target: Glucocorticoid receptor (Homo sapiens) (UniProt P04150); assay: GR-GFP Redistribution (AID 450;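 active means compounds whose dose series gives a full or clear partial fitted curve of increased nuclear translocation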; further: potency means the concentration at half of the fitted maximal effect); details: U2OS GR-GFP nuclear translocation, laser cytometry, 2 h
[3] = biological target: Glucocorticoid receptor (Homo sapiens) (UniProt P04150); assay: GR-EFC Redistribution (AID 451; calls by dose curve; further: potency means the concentration at half of the fitted maximal effect); details: CHO-K1 GR-EFC translocation, beta-gal luminescence, 2 h
Summary of the method: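 CHO-K1 cells stably expressing nuclear-localized β-gal enzyme acceptor and GR fused C-terminally to the enzyme donor fragment; ligand-driven nuclear translocation restores β-gal by complementation. Compounds titrated up to 46 uM final, 2 h at 37 °C; luminescence read.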

[4] = biological target: Mitogen-activated protein kinase 10 (Mus musculus) (UniProt Q61831); assay: JNK3 AlphaScreen Assay (AID 530; active means well fitted curve in either direction with a large enough effect, not every such curve was filed as active;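 further: kinase came from lysate of stimulated human HepG2 cells; signal reports phosphorylation of biotinylated GST-cJun 1-79 at Ser73 with 10 µM ATP; on the % scale 0 is the no-effect control and ±100 the full control effect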)
Summary of the method: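 Inhibitors reduce antibody binding to phosphorylated biotin-cJun, lowering AlphaScreen luminescence. Lysates from HepG2 cells pre-activated by IL-1beta plus TNF-alpha supplied JNK3; compounds were titrated.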

[5] = biological target: 3',5'-cyclic-AMP phosphodiesterase 4B (Homo sapiens) (UniProt Q07343); assay: qHTS Assay for Inhibitors of PDE-IV (AID 607; active means well fitted activation curve with a large enough effect in the main read-out, with a control signal flat, not every such curve was filed as active; further: % of control where 0% means no effect)
Summary of the method: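 ACTOne HEK293 cells carry a modified cAMP-gated CNG channel and express endogenous PDE4; plated 1000 cells/well, compounds up to 22.9 uM final. Membrane-potential dye fluorescence (ex 535/em 590) was read; parental cells received 10 uM forskolin + 100 uM RO 20-1724.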

[6] = qHTS Assay for Lipid Storage Modulators (AID 1519; calls by dose curve); details: Drosophila S3 cells, BODIPY lipid droplet/cell ratio, laser cytometry, cells loaded with oleic acid; for activity change, negative = inhibition: at 57.5 µM (top of the series)
Summary of the method: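 Cells seeded at 5,000 per well were treated with compounds over a concentration series and loaded with oleic acid (400 uM, as added). Lipid droplet fluorescence (488 nm excitation, 500-530 nm channel) was read by laser-scanning cytometry and normalized to 20 uM Triacsin C.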

[7] = biological target: Dual specificity protein kinase CLK4 (Homo sapiens) (UniProt Q9HAZ1); assay: qHTS Assay for Inhibitors of CDC-like Kinase 4 (Kinase-Glo Assay) (AID 1770); further: nearly all actives have a fitted effect of over 65% in size; further: potency means the concentration at half of the fitted maximal effect
Summary of the method: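 Luminescent ATP-depletion read-out (Kinase-Glo) after 4.5 h room-temperature reaction of Clk4 (25 nM final) with RS peptide (100 uM) and ATP (1 uM), pH 7.5 Tris buffer with MgCl2 and DTT.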

[8] = biological target: Ubiquitin carboxyl-terminal hydrolase 1 (Homo sapiens) (UniProt O94782); assay: Inhibitors of USP1/UAF1: Pilot qHTS (AID 504865);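 further: rhodamine fluorescence freed from ubiquitin-rhodamine substrate followed over time; top concentration of the series differs between compounds; on the % scale 0 is the no-effect control and ±100 the full control effect; nearly all actives have a fitted effect of over 35% in size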
Summary of the method: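 Deubiquitinase activity followed as kinetic rhodamine fluorescence release from 150 nM Ub-Rho. 1 nM USP1/UAF1 with compound, after 15 min room-temperature preincubation, in HEPES pH 7.8 buffer containing TCEP, EDTA, BSA and Tween-20.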

[9] = Counterscreen qHTS for small molecule stabilizers of the endoplasmic reticulum resident proteome: GLuc-NoTag assay (AID 1508627);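 further: SH-SY5Y cells given compound then 100 nM thapsigargin to empty ER calcium; 0% = thapsigargin alone and -100% = DMSO vehicle control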
Summary of the method: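 SH-SY5Y cells stably expressing constitutively secreted GLuc (no SERCaMP tag) were pre-incubated 5 h, treated with compound for 19 h, then 100 nM thapsigargin for 4 h at 37C; medium GLuc read by coelenterazine luminescence.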

[10] = AP1 Signaling Pathway (AID 357; active means well fitted curve in either direction with a large enough effect, not every such curve was filed as active;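 further: ME-180 reporter cells stimulated with EGF at its EC50 level; on the % scale 0 is the no-effect control and ±100 the full control effect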); details: ME-180 AP-1-bla reporter, EGF-induced, beta-lactamase ratio, 5 h; at 7.69 µM (top of the series) unless noted
Summary of the method: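 Titration-series screen for positive or negative modulators of EC50 EGF-induced signaling in ME-180 cells carrying an AP-1-driven beta-lactamase reporter. After 5 hours at 37 degrees Celsius, CCF4 460nm/530nm emission ratio gave %Activity; AC50 values derived.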

[11] = NFAT Signaling Pathway (AID 444; active means well fitted curve in either direction with a large enough effect, not every such curve was filed as active;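 further: carbachol stimulus at about its EC50 of 1 µM final; on the % scale 0 is the no-effect control and ±100 the full control effect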); details: Jurkat NFAT-bla M1, carbachol, beta-lactamase ratio, 5 h; at 7.69 µM (top of the series) unless noted
Summary of the method: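 Jurkat cells carrying an NFAT-driven β-lactamase reporter and co-transfected muscarinic M1 receptor were treated with compound plus carbachol (1 uM final, an EC50 level) for 5 h at 37 °C. CCF4 loading followed for 1 h at RT; 460/530 nm ratio gave %activity.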

[12] = biological target: Cytochrome P450 3A4 (Homo sapiens) (UniProt P08684); assay: qHTS Assay for Activators of Cytochrome P450 3A4 (AID 885); further: nearly all actives have a fitted effect of over 65% in size
Summary of the method: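 20nM CYP3A4 + 25uM Luciferin-PPXE (=KM), 200mM KPO4; cpd 10 min RT; NADPH regen, 60 min RT; stop w/ detection buffer, 20 min; luminescence. Normalized to 57 uM ketoconazole.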

[13] = biological target: Cytochrome P450 1A2 (Homo sapiens) (UniProt P05177); assay: p450-cyp1a2 (AID 410; calls by dose curve; further: potency means the concentration at half of the fitted maximal effect)
Summary of the method: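 Luminescent readout of luciferin formed from Luciferin-ME by human CYP1A2; data normalized against complete inhibition by 57 uM furafylline. Enzyme 20nM, substrate 100uM at Km, 100mM KPO4 buffer, 60 min reaction at room temperature.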

[14] = Stat Signaling Pathway (AID 446; active means well fitted curve in either direction with a large enough effect, not every such curve was filed as active;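 further: ME-180 cervical cancer cells given 40 pM IL-6 alongside compound; SIE-controlled beta-lactamase reporter measured as 460/530 nm FRET emission ratio; on the % scale 0 is the no-effect control and ±100 the full control effect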); details: ME-180 SIE beta-lactamase reporter, IL-6 stimulated, 5 h; at 7.69 µM (top of the series) unless noted
Summary of the method: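 ME-180 SIE-bla cells; overnight plating; cpd + IL-6 40 pM, 5 h, 37 C; LiveBLAzer 2.5 h RT; 460/530 nm emission ratio. Normalized to 300 pM IL-6 and 125 nM JAK inhibitor controls.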

[15] = biological target: Dual specificity protein kinase CLK4 (Homo sapiens) (UniProt Q9HAZ1); assay: qHTS Assay for Inhibitors of CDC-like Kinase 4 (ADP-Glo Assay) (AID 1771); further: nearly all actives have a fitted effect of over 70% in size; further: potency means the concentration at half of the fitted maximal effect
Summary of the method: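 Luminescence from ADP-Glo reports ADP produced by 25 nM Clk4 acting on 100 uM RS repeat peptide with 1 uM ATP over 1 hr at room temperature; residual ATP is depleted before ADP is converted to ATP for detection.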

[16] = biological target: Dual specificity protein kinase CLK4 (Homo sapiens) (UniProt Q9HAZ1); assay: qHTS Assay for Inhibitors of CDC-like Kinase 4 (ADP-FP Assay) (AID 1795);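 further: recombinant human CLK4 phosphorylating RS repeat peptide at 1 µM ATP; on the % scale 0 is the no-effect control and ±100 the full control effect; nearly all actives have a fitted effect of over 60% in size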
Summary of the method: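 Kinase activity was measured as ADP production using Transcreener orange tracer (4 nM) and ADP antibody (1 ug/mL) fluorescence polarization, with ADP calculated from a calibration curve. The 1 h reaction contained 6.25 nM Clk4, 1 uM ATP and 100 uM RS peptide at pH 7.5 with Mg2+.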

[17] = Confirmatory qHTS for small molecule stabilizers of the endoplasmic reticulum resident proteome: Secreted ER Calcium Modulated Protein (SERCaMP) assay (AID 1508628); further: nearly all actives have a fitted effect of over 40% in size; further: potency means the concentration at half of the fitted maximal effect
Summary of the method: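 SH-SY5Y cells stably expressing GLuc-SERCaMP, treated 16 h with compound (primary 1.53, 7.67, 38.3 uM; confirmation 11 concentrations, up to 76.6 uM), then 100 nM thapsigargin for 4 h. Secreted Gaussia luciferase in medium read by coelenterazine luminescence.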

[18] = Cell Viability qHTS for small molecule stabilizers of the endoplasmic reticulum resident proteome (AID 1508629); details: cell viability counter-screen, 100 nM thapsigargin for final 4 h
[19] = biological target: Rap guanine nucleotide exchange factor 3 (Homo sapiens) (UniProt O95398); assay: Confirmatory qHTS for agonist of cAMP-regulated guanine nucleotide exchange factor 3 (EPAC1) (AID 1645881);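 further: EPAC1 catalysed release of BODIPY-GDP from Rap1B seen as fluorescence loss; 100% = effect of cAMP agonist control; nearly all actives have a fitted effect of over 75% in size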
[20] = biological target: Rap guanine nucleotide exchange factor 4 (Homo sapiens) (UniProt Q8WZA2); assay: Confirmatory qHTS for agonist of cAMP-regulated guanine nucleotide exchange factor 4 (EPAC2) (AID 1645884);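 further: nucleotide exchange releases bodipy-GDP from Rap1 and this lowers its fluorescence; on the % scale 0 is the no-effect control and ±100 the full control effect; nearly all actives have a fitted effect of over 65% in size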
[21] = biological target: Rap guanine nucleotide exchange factor 3 (Homo sapiens) (UniProt O95398); assay: Counterscreen qHTS for antagonist of cAMP-regulated guanine nucleotide exchange factor 3 (EPAC1) (AID 1645888);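 further: fluorescence loss as bound BODIPY-GDP is released from Rap1B; % of control where 0% means no effect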
Summary of the method: (§1)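 Measured: fluorescence of BODIPY-GDP bound to Rap1B, which falls as exchange proceeds. Conditions include 50 uM competing GDP, 5 and 30 min reads, and a later cAMP challenge for antagonist detection.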

[22] = biological target: Rap guanine nucleotide exchange factor 3 (Homo sapiens) (UniProt O95398); assay: Counterscreen qHTS for agonist of cAMP-regulated guanine nucleotide exchange factor 3 (EPAC1) (AID 1645889); further: % of control where 0% means no effect; nearly all actives have a fitted effect of over 40% in size
Summary of the method: as §1

[23] = biological target: Cytochrome P450 3A4 (Homo sapiens) (UniProt P08684); assay: qHTS Assay for Inhibitors and Substrates of Cytochrome P450 3A4 (AID 884); further: potency means the concentration at half of the fitted maximal effect; nearly all actives have a fitted effect of over 50% in size
Summary of the method: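 20 nM human CYP3A4 with 25 uM Luciferin-PPXE (at KM) in 200 mM KPO4, preincubated 10 min with compound; NADPH regeneration started a 60 min RT reaction. Luciferin detected by luminescence, normalized to 57 uM ketoconazole as full inhibition.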

[24] = Confirmation and Secondary Assay for Modulators of Hemoglobin Beta Chain Splicing at IVS2 654 locus (AID 910);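 further: per-well total GFP intensity by laser scanning cytometry after 2-day treatment; % of control where 0% means no effect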
Summary of the method: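 HeLa cells stably carrying EGFP interrupted by mutant beta-globin IVS2-654 intron (CMV-driven) were treated with compound for 2 days at 37C; corrected splicing was scored as total peak GFP intensity per well (488 nm excitation, 500-520 nm emission).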

[25] = Confirmation and Secondary Assay for Modulators of Hemoglobin Beta Chain Splicing at IVS2 705 locus (AID 930);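 further: HeLa cells stably expressing the EGFP-705 splicing reporter; % of control where 0% means no effect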
Summary of the method: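 Restored EGFP fluorescence after 2-day compound exposure reports splicing correction in IVS2-705 EGFP reporter HeLa cells; positive control was 500 nM splice-blocking PNA oligo. Signal measured as well total peak GFP intensity (488 nm excitation).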

[26] = measured here: cell count channel max response
[27] = measured here: lipid channel max response

Sequence of Lysosomal acid glucosylceramidase (Homo sapiens) (P04062 whole entry, looked up): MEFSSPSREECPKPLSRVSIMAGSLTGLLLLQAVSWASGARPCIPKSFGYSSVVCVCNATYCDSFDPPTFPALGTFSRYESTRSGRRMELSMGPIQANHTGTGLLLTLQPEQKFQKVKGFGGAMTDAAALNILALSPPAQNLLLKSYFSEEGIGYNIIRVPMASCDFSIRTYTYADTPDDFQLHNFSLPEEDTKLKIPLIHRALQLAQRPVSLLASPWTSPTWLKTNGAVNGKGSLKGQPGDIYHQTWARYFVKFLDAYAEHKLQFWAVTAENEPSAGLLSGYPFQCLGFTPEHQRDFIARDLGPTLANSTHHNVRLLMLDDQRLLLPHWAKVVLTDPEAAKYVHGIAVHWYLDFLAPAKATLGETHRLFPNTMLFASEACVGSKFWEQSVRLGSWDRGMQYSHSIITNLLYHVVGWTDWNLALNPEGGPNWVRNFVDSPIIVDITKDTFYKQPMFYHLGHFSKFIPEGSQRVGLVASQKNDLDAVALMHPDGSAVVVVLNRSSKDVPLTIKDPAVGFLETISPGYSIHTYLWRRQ
Sequence of Ubiquitin carboxyl-terminal hydrolase 1 (Homo sapiens) (O94782 whole entry, looked up): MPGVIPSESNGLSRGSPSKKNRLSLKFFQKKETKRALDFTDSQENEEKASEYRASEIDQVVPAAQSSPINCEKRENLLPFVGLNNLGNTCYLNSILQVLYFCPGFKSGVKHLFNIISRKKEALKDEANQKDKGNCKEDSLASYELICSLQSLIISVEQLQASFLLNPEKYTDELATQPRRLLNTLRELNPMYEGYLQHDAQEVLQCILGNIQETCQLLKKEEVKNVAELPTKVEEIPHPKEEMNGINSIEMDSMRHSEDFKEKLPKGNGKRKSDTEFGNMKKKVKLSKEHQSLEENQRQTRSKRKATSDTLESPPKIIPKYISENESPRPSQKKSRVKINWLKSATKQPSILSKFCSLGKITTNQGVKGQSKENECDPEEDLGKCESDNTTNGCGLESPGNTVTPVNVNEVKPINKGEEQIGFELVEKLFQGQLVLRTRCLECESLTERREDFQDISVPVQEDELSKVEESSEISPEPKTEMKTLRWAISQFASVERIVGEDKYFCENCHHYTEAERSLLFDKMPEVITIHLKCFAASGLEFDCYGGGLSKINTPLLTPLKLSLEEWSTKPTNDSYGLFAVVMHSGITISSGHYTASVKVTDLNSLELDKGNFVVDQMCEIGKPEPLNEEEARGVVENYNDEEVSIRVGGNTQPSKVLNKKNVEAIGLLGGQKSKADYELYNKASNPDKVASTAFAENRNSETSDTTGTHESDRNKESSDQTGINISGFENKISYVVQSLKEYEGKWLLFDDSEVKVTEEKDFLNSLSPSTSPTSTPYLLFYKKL
Sequence of Cytochrome P450 1A2 (Homo sapiens) (P05177 whole entry, looked up): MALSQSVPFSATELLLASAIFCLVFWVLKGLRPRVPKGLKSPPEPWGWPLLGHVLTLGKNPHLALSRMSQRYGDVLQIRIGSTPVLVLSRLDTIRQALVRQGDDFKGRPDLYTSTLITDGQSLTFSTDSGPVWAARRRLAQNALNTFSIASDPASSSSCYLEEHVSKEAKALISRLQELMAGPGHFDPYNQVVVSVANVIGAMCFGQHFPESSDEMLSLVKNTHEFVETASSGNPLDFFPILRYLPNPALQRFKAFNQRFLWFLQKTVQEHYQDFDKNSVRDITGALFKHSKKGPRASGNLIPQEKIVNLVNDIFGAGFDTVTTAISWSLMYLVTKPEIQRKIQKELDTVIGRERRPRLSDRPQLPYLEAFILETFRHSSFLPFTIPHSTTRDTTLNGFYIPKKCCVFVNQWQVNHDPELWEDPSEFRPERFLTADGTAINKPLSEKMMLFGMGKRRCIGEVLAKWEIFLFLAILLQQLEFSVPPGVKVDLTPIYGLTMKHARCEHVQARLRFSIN
Sequence of Glucocorticoid receptor (Homo sapiens) (P04150 whole entry, looked up, the tested form may be a part): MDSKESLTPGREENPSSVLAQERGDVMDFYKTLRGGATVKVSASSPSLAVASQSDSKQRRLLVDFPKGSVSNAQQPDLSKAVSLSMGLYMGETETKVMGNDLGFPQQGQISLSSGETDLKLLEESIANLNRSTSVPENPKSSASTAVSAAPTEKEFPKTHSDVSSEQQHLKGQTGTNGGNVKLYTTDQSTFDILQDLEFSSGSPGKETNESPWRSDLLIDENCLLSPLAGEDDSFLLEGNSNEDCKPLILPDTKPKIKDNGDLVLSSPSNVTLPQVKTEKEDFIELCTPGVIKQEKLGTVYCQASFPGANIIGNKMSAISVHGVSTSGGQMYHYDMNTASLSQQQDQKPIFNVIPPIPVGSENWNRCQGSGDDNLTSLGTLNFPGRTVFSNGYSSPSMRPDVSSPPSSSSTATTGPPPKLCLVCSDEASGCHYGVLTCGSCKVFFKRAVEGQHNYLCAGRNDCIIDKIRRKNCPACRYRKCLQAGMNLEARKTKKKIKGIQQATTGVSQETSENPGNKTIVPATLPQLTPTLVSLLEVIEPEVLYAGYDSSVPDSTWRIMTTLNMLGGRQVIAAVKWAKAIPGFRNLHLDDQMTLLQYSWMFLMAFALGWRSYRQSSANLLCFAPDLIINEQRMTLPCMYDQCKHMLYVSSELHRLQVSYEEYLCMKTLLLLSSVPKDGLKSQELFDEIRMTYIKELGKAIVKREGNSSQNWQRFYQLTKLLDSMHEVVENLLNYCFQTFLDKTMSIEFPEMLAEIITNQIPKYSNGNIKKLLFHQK
Sequence of Cytochrome P450 3A4 (Homo sapiens) (P08684 whole entry, looked up): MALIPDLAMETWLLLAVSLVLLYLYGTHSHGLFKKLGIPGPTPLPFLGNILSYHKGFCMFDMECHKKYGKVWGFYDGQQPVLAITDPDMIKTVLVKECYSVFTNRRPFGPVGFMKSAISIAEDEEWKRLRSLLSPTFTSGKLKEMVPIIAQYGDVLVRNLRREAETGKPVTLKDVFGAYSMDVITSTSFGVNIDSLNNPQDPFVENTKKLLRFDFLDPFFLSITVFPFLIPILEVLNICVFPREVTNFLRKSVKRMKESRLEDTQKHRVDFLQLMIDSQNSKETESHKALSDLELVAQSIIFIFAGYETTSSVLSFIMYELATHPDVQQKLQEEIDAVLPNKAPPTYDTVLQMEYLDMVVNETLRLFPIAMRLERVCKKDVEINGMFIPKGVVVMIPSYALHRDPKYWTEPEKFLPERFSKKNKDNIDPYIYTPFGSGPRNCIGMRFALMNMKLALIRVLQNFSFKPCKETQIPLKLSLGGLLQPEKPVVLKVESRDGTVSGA
Sequence of Dual specificity protein kinase CLK4 (Homo sapiens) (Q9HAZ1 whole entry, looked up): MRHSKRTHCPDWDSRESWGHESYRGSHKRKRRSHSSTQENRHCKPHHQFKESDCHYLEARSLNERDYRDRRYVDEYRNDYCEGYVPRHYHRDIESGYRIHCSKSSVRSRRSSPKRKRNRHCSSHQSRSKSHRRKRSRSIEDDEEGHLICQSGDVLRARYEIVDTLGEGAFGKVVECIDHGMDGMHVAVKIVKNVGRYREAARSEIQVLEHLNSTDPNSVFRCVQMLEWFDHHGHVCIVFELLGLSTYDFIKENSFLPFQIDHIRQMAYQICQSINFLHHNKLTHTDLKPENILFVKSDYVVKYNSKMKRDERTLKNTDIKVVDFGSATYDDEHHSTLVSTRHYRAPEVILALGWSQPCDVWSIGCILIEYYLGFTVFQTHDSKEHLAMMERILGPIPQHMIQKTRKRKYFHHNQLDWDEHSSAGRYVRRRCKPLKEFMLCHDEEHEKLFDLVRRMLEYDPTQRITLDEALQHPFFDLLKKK
Sequence of Rap guanine nucleotide exchange factor 3 (Homo sapiens) (O95398 whole entry, looked up): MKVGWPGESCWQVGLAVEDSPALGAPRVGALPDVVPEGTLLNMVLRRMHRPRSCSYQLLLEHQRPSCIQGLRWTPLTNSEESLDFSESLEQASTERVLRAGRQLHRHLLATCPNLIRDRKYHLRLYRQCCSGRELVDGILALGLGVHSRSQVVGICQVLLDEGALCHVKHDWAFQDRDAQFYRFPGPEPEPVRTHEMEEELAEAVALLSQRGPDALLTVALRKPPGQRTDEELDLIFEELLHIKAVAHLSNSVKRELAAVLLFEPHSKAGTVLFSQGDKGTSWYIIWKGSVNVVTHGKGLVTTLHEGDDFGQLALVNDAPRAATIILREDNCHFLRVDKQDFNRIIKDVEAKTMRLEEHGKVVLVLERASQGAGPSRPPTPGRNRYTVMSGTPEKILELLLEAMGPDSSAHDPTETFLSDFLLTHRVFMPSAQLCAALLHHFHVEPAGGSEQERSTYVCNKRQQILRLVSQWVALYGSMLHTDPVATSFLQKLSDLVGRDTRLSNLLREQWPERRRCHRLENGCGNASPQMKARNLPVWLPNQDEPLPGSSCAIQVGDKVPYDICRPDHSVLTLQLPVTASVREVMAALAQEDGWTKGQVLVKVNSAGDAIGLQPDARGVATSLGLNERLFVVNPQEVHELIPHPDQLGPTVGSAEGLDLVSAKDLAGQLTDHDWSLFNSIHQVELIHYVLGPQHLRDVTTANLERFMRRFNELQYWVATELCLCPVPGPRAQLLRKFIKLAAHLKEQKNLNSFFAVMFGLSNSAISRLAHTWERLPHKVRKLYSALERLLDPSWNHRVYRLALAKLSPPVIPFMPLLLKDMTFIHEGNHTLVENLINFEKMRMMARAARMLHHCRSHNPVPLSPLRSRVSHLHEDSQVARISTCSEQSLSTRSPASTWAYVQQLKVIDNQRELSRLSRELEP

O=c1c(-c2cc(F)cc(F)c2)nc2cnc(N3CCNCC3)nc2n1-c1ccccc1
4.03%: max response [6, 27]
inactive: Potency [1] > 11.4 µM | Potency [2] > 9.22 µM | Potency [3] > 46 µM | outcome [4] | Potency [5] | activity change, negative = inhibition [6] 4.01% | Potency [8] | Potency [9]
active: Potency [7] 15.8 µM
3.1%: max response [6, 26]

COCCn1c(=O)c(-c2ccc(F)cc2)nc2cnc(OCc3ccccc3)nc21
inactive: Potency [1] > 11.4 µM | activity change, negative = inhibition [10] -23.2% | activity change, negative = inhibition [11] -6.09% | Potency [2] > 9.22 µM | Potency [3] > 46 µM | outcome [4] | Potency [5] | Potency [12] | Potency [9]

COCCn1c(=O)c(-c2ccccc2)nc2cnc(Oc3ccc(OC)cc3)nc21
inactive: Potency [1] > 11.4 µM | activity change, negative = inhibition [10] -27.8% | activity change, negative = inhibition [11] 0.481% | activity, negative = inhibition [14] -10.2% | Potency [2] > 9.22 µM | Potency [3] > 46 µM | outcome [4] | Potency [12] | Potency [7] | Potency [15] | Potency [16] | Potency [8] | max response [18] 4.93%
active: Potency [13] 1.26 µM | Potency [17] 39.8 µM

O=c1c(CCc2ccccc2)nc2cnc(N3CCNCC3)nc2n1CCc1ccccc1
-7.41%: max response [6, 26]
inactive: activity change, negative = inhibition [10] 9.43% | activity change, negative = inhibition [11] 27.2% | activity, negative = inhibition [14] 16.4% | Potency [2] > 9.22 µM | Potency [3] > 46 µM | outcome [4] | activity change, negative = inhibition [6] 2.33% | Potency [17] | max response [18] -5.58%
-3.07%: max response [6, 27]

Cc1ccc(P(=O)(CSC(=N)N)c2ccc(C)cc2)cc1
inactive: Potency [17] | outcome [19] | activation [20] -5.01% [at 17.1 µM] | outcome [21] | activation [22] -0.0561% [at 30.8 µM]

CN1CCN(c2ncnc3ccc(-c4ccccc4Cl)cc23)CC1
-1.45%: max response [6, 27]
10.9%: max response [6, 26]
active: Potency [13] 1.58 µM | Potency [23] 5.01 µM | Potency [7] 25.1 µM | Potency [15] 28.2 µM
inactive: Potency [1] > 11.4 µM | activity change, negative = inhibition [11] -23.1% | Potency [2] > 46 µM | Potency [3] > 46 µM | outcome [4] | Potency [12] | activity change, negative = inhibition [6] -1.72% | Potency [8] | Potency [9]

Cc1cccc(CNc2cc(-c3ccccc3CN(C)C)ncn2)c1
2.52%: max response [6, 26]
10%: max response [6, 27]
inactive: Potency [1] > 11.4 µM | activity change, negative = inhibition [10] 9.15% | activity, negative = inhibition [14] 11.7% | Potency [2] > 46 µM | Potency [3] > 46 µM | outcome [4] | Potency [12] | outcome [24] | outcome [25] | activity change, negative = inhibition [6] 2.35% | Potency [8] | max response [18] -21.4%
active: Potency [13] 25.1 µM
